Of roughly 7,900 targets only a part is listed; those with a hit were picked by preference. About 0.6% of all pairs of compound and target were hits.
Legend:
Assay in all cases: log2 fold change, soluble protein after heating vs DMSO (PISA); higher = thermal stabilisation; K562 cells, 10 uM, 30 min; active = over 0.2 and 3.5 SD of the protein, either way, in both replicates (recomputed)
[1] = compound: Cc1ccc(NC(=O)c2ccc(CN3CC[C@H](N(C)C)C3)c(C(F)(F)F)c2)cc1Nc1nccc(-c2cncnc2)n1 [bafetinib]
In short: (§1)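 For each measurement, 10 μM compound was applied for 30 min to K562 cells at 2×10^6 cells/mL. Aliquots were heated for 3 min across 48°C-58°C, pooled, and extracted in PBS with 0.5% NP-40 at 4°C; the supernatant after 21,000xg for 90 min was soluble protein. This was quantified by TMTpro 16plex LC-MS/MS with channel sums equalised, and thermal stability was reported relative to control samples from duplicates, on a log2 fold-change scale.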

[2] = compound: Cc1cccc(CC(=O)N2CCc3c2ccc(-c2cn(C)c4ncnc(N)c24)c3F)n1
In short: as §1

[3] = compound: Cc1cn(-c2cc(NC(=O)c3ccc(C)c(Nc4nccc(-c5cccnc5)n4)c3)cc(C(F)(F)F)c2)cn1 [nilotinib]
In short: as §1

[4] = compound: Cc1nc(Nc2n[nH]c3c2CN(C(=O)N[C@H](CN(C)C)c2ccccc2)C3(C)C)c2sccc2n1
In short: as §1

[5] = compound: Cc1nc(Nc2ncc(C(=O)Nc3c(C)cccc3Cl)s2)cc(N2CCN(CCO)CC2)n1 [dasatinib]
In short: as §1

[6] = compound: Cc1ncc(-c2ccnc(Nc3ccc(S(C)(=O)=O)cc3)n2)n1C(C)C
In short: as §1

[7] = compound: Cn1cc(-c2ccc3c(c2)CCN3C(=O)Cc2cccc(C(F)(F)F)c2)c2c(N)ncnc21
In short: as §1

[8] = compound: Cn1cc(-c2ccc3nnc(C(F)(F)c4ccc5ncccc5c4)n3n2)cn1
In short: as §1

[9] = compound: Cn1cncc1[C@@](N)(c1ccc(Cl)cc1)c1ccc2c(c1)c(-c1cccc(Cl)c1)cc(=O)n2C [tipifarnib]
In short: as §1

[10] = compound: FC(F)(F)c1ccc(/C=C/c2nc(COc3ccc(CCCCn4ccnn4)cc3)co2)cc1 [mubritinib]
In short: as §1

[11] = compound: NC(=O)Nc1cc(-c2cccc(F)c2)sc1C(=O)N[C@H]1CCCNC1
In short: as §1

[12] = compound: NC(=O)c1cnc(N[C@@H]2CCCC[C@@H]2N)nc1Nc1cccc(-n2nccn2)c1
In short: as §1

[13] = compound: NC1(c2ccc(-c3nc4ccn5c(=O)[nH]nc5c4cc3-c3ccccc3)cc2)CCC1
In short: as §1

[14] = compound: NCC(=O)Nc1ccc(-n2nc(C(F)(F)F)cc2-c2ccc3c(ccc4ccccc43)c2)cc1
In short: as §1

[15] = compound: Nc1ccccc1NC(=O)c1ccc(CNC(=O)OCc2cccnc2)cc1 [entinostat]
In short: as §1

[16] = compound: O=C(CCCCCCC(=O)Nc1ccccc1)NO [vorinostat]
In short: as §1

[17] = compound: O=C(CCCCCCNC(=O)c1cnc(N(c2ccccc2)c2ccccc2Cl)nc1)NO [citarinostat]
In short: as §1

[18] = compound: O=C(O)c1ccc2c(c1)nc(Nc1cccc(Cl)c1)c1ccncc12 [silmitasertib]
In short: as §1

[19] = compound: O=C1NC(=O)C(c2cnc3ccccn23)=C1c1cn2c3c(cc(F)cc13)CN(C(=O)N1CCCCC1)CC2
In short: as §1

[20] = compound: c1cc(OCCN2CCCCC2)cc(-c2n[nH]c3ccc(-c4nnc[nH]4)cc23)c1
In short: as §1

Measured: log2 fold change

ELOC (UniProt Q15369)
inactive: [1] 0.003 | [2] 0.014 | [3] -0.028 | [4] 0.013 | [5] 0.032 | [6] -0.003 | [7] 0.116 | [8] 0.049 | [9] -0.027 | [10] 0.005 | [11] -0.008 | [12] -0.011 | [13] -0.015 | [14] -0.008 | [15] 0.024 | [16] 0.024 | [17] 0.036 | [18] -0.007 | [19] -0.107 | [20] -0.053

ESYT1 isoform 2 (UniProt Q9BSJ8)
inactive: [1] 0.112 | [2] 0.137 | [3] -0.088 | [4] -0.208 | [5] -0.147 | [6] 0.022 | [7] -0.059 | [8] -0.06 | [9] 0.007 | [10] -0.092 | [11] 0.062 | [12] 0.004 | [13] -0.004 | [14] -0.044 | [15] 0.086 | [16] 0.122 | [17] 0.033 | [18] 0.041 | [19] 0.187 | [20] -0.048

ERLIN1 (UniProt O75477)
inactive: [1] 0.041 | [2] 0.094 | [3] -0.153 | [4] 0.032 | [5] -0.031 | [6] 0.004 | [7] -0.11 | [8] 0.002 | [9] 0.026 | [10] -0.053 | [11] 0.083 | [12] -0.068 | [13] -0.066 | [14] -0.043 | [15] 0.111 | [16] 0.074 | [17] -0.01 | [18] -0.009 | [19] 0.084 | [20] -0.045

DNAJB1 (UniProt P25685)
UniProt P25685, sequence (P25685 whole entry, looked up): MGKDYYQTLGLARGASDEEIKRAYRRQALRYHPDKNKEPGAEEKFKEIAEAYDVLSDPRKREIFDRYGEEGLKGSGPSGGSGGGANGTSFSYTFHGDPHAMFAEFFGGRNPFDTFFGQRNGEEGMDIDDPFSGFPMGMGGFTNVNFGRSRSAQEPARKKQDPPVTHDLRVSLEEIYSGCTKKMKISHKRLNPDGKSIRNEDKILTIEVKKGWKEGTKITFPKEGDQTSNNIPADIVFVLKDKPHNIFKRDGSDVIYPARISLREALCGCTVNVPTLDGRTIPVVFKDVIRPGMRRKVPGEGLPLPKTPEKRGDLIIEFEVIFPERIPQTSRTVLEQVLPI
inactive: [1] -0.026 | [2] 0.013 | [3] -0.042 | [4] -0.058 | [5] -0.064 | [6] 0.026 | [7] 0.035 | [8] 0.02 | [9] -0.026 | [10] 0.01 | [11] -0.006 | [12] -0.041 | [13] -0.09 | [14] -0.083 | [15] 0.013 | [16] 0.034 | [17] 0.044 | [18] 0.011 | [19] -0.005 | [20] -0.04

DHRS3 (UniProt O75911)
UniProt O75911, sequence (O75911 whole entry, looked up): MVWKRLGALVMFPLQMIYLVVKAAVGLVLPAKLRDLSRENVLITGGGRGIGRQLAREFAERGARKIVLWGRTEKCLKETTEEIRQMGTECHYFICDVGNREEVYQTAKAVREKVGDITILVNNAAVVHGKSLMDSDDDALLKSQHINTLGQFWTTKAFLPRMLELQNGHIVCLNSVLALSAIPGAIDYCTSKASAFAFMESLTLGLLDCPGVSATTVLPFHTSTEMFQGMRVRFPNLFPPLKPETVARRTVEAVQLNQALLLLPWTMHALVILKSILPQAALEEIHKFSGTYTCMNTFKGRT
inactive: [1] 0.027 | [2] 0.017 | [3] 0.101 | [4] -0.031 | [5] 0.188 | [6] -0.025 | [8] 0.164 | [9] 0.012 | [10] 0.081 | [11] -0.032 | [12] -0.047 | [13] -0.081 | [14] -0.06 | [15] 0.05 | [16] -0.084 | [17] 0.024 | [18] 0.009 | [19] 0.046 | [20] -0.06
active: [7] 0.323

EVC2 (UniProt Q86UK5)
inactive: [1] -0.08 | [2] 0.023 | [3] -0.066 | [4] -0.092 | [5] -0.043 | [6] 0.131 | [7] -0.149 | [8] -0.148 | [9] 0.162 | [10] -0.053 | [11] -0.074 | [12] -0.129 | [13] 0.013 | [14] -0.268 | [15] 0.004 | [16] -0.071 | [17] 0.024 | [18] -0.042 | [19] 0.024 | [20] -0.114

FADS3 (UniProt Q9Y5Q0)
UniProt Q9Y5Q0, sequence (Q9Y5Q0 whole entry, looked up): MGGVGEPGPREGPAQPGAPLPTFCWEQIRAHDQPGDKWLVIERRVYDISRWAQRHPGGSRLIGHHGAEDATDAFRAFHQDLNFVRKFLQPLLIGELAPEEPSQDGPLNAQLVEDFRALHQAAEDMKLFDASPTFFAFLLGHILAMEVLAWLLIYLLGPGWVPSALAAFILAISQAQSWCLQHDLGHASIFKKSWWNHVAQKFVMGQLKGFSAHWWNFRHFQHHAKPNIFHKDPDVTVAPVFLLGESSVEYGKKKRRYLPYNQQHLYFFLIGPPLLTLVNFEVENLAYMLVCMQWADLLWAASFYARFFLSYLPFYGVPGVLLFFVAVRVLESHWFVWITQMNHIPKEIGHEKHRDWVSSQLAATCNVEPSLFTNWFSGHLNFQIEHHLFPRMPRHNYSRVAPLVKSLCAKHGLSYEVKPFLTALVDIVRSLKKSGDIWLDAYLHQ
inactive: [1] -0.11 | [2] 0.044 | [3] 0.108 | [4] -0.012 | [5] -0.109 | [6] -0.013 | [7] 0.034 | [8] -0.037 | [9] -0.033 | [10] 0.059 | [11] -0.086 | [12] -0.096 | [13] -0.074 | [14] 0.079 | [15] -0.06 | [16] 0.024 | [17] 0.022 | [18] -0.008 | [19] 0.259 | [20] -0.034

CYBA (UniProt P13498)
UniProt P13498, sequence (P13498 whole entry, looked up): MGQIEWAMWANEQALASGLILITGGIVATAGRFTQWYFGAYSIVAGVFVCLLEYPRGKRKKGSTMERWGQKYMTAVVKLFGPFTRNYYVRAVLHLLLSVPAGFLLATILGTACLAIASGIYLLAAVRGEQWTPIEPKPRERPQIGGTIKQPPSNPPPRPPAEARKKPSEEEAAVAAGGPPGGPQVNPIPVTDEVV
inactive: [2] -0.06 | [3] 0.01 | [4] 0.034 | [5] -0.077 | [6] 0.026 | [7] 0.002 | [8] 0.004 | [9] 0 | [10] 0.006 | [11] -0.028 | [12] -0.141 | [13] -0.044 | [14] -0.13 | [15] -0.004 | [16] 0.018 | [17] -0.01 | [18] 0 | [19] -0.01 | [20] -0.041
active: [1] -0.24

CUX1 isoform 3 (UniProt P39880)
UniProt P39880, sequence (P39880 whole entry, looked up): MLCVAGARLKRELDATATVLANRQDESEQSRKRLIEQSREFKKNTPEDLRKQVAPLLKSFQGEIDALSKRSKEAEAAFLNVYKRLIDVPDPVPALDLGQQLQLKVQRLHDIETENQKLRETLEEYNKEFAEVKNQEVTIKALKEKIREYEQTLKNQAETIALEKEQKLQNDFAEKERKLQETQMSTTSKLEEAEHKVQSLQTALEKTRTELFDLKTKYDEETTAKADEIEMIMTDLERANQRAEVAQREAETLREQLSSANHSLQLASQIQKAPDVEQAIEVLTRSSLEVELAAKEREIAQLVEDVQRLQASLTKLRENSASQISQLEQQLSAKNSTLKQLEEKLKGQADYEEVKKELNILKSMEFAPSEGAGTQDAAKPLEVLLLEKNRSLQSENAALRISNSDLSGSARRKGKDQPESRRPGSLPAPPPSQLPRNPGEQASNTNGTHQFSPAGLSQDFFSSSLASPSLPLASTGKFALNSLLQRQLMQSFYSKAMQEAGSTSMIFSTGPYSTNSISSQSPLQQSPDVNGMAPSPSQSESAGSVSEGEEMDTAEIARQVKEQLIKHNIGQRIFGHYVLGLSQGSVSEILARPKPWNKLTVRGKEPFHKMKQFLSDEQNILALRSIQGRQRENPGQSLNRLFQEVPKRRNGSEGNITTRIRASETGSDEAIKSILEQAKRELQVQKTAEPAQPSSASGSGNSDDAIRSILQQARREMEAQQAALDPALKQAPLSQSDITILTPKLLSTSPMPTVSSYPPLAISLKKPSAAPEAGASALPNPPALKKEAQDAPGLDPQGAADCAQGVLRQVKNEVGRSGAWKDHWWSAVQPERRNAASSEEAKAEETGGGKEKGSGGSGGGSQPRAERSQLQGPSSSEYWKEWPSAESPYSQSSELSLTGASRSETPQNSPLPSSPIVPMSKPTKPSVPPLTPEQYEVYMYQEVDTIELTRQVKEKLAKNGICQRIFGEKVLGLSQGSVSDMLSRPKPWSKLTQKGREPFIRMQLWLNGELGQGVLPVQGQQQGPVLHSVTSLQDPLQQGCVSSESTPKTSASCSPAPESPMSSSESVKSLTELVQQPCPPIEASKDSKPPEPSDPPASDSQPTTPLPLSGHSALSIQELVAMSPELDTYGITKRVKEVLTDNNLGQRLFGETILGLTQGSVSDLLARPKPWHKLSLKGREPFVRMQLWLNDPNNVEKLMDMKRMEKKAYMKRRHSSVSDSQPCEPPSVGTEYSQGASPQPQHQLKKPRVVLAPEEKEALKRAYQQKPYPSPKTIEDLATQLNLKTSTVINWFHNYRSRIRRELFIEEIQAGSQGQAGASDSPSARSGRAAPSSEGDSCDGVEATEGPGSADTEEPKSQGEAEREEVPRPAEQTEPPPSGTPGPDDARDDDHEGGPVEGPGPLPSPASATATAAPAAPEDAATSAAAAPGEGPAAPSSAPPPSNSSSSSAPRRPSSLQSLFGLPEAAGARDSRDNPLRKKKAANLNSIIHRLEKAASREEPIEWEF
inactive: [1] -0.054 | [2] -0.032 | [3] -0.008 | [4] -0.06 | [5] -0.016 | [6] 0.044 | [7] 0.023 | [8] 0.08 | [9] 0.046 | [10] 0.037 | [11] -0.016 | [12] -0.006 | [13] -0.034 | [14] -0.076 | [15] -0.028 | [16] 0.034 | [17] 0.019 | [18] 0.046 | [19] -0.022 | [20] -0.004

FAM50A (UniProt Q14320)
inactive: [1] -0.035 | [2] -0.045 | [3] -0.016 | [4] -0.096 | [5] -0.134 | [6] 0.029 | [7] -0.021 | [8] 0.044 | [9] -0.031 | [10] 0.083 | [11] 0.003 | [12] -0.008 | [13] -0.087 | [14] -0.082 | [15] 0.045 | [16] 0.011 | [17] 0.095 | [18] 0.071 | [19] -0.001 | [20] -0.019

DOHH (UniProt Q9BU89)
UniProt Q9BU89, sequence (Q9BU89 whole entry, looked up): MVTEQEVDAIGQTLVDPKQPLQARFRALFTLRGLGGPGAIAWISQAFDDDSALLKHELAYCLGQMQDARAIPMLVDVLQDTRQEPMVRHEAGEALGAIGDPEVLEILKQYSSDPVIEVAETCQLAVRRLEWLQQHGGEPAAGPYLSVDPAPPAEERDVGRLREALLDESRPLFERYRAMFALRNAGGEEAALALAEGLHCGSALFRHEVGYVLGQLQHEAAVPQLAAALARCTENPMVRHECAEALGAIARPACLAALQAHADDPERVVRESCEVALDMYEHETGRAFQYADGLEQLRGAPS
inactive: [2] 0.008 | [3] 0.035 | [4] -0.169 | [5] 0.013 | [6] -0.054 | [7] -0.089 | [8] 0.022 | [9] 0.014 | [10] 0.03 | [11] 0.043 | [12] 0.056 | [13] 0.278 | [14] 0.009 | [15] -0.106 | [16] -0.04 | [17] 0.017 | [18] 0.047 | [19] 0.153 | [20] 0.283
active: [1] 0.653

EIF4A1 (UniProt P60842)
UniProt P60842, sequence (P60842 whole entry, looked up): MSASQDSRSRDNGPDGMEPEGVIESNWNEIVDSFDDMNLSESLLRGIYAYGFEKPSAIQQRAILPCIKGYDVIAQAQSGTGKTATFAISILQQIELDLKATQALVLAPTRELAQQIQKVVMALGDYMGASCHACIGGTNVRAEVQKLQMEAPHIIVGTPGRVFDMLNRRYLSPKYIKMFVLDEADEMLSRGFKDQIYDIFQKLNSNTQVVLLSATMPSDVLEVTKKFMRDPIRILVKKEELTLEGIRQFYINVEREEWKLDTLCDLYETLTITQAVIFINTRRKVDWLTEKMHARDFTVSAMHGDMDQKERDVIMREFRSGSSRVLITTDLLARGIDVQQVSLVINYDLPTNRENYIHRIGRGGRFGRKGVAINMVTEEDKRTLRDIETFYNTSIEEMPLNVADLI
inactive: [1] 0.032 | [2] 0.014 | [3] -0.135 | [4] -0.063 | [5] -0.114 | [6] -0.047 | [7] 0.036 | [8] -0.022 | [9] -0.058 | [10] -0.08 | [11] 0.148 | [12] -0.08 | [13] -0.029 | [14] -0.044 | [15] 0.079 | [16] 0.068 | [17] 0.088 | [18] -0.01 | [19] -0.01 | [20] -0.05

EOGT (UniProt Q5NDL2)
inactive: [1] -0.009 | [2] -0.025 | [3] -0.044 | [4] 0.055 | [5] -0.052 | [6] -0.005 | [7] -0.082 | [8] -0.038 | [9] 0.029 | [10] -0.021 | [11] -0.008 | [12] -0.063 | [13] -0.045 | [14] -0.011 | [15] 0.031 | [16] -0.092 | [17] -0.016 | [18] 0.038 | [19] 0.009 | [20] -0.063

DHX16 (UniProt O60231)
UniProt O60231, sequence (O60231 whole entry, looked up): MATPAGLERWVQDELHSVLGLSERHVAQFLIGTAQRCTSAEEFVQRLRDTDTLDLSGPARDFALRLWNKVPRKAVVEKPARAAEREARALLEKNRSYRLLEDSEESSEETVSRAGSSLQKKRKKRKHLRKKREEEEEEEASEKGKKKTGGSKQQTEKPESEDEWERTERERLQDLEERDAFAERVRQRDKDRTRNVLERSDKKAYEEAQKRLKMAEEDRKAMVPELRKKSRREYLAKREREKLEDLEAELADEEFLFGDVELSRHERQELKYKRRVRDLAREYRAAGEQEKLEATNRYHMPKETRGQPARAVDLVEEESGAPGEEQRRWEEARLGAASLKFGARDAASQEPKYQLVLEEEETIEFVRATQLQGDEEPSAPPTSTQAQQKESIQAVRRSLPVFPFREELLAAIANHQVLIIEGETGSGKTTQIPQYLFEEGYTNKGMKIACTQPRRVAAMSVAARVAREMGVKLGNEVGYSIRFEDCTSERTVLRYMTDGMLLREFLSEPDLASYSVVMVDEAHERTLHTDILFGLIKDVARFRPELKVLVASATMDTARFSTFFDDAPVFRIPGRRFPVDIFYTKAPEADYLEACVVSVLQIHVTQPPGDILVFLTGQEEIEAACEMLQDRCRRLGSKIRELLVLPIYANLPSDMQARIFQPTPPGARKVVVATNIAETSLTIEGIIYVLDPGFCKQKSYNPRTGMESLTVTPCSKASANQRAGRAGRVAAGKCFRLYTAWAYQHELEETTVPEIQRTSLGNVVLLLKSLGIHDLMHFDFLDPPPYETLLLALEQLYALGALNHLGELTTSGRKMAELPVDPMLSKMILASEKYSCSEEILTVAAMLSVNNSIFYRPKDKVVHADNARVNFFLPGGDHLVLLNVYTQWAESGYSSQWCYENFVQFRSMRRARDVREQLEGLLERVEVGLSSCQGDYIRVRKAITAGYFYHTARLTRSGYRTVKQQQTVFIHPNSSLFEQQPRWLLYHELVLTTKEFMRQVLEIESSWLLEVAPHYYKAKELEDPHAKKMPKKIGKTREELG
inactive: [1] 0.001 | [2] 0.044 | [3] -0.031 | [4] 0.019 | [5] -0.095 | [6] -0.006 | [7] 0.059 | [8] 0.002 | [9] -0.04 | [10] 0.147 | [11] 0.005 | [12] 0.018 | [13] -0.021 | [14] -0.044 | [15] 0.013 | [16] 0.001 | [17] 0.049 | [18] -0.142 | [19] -0.012 | [20] -0.041

EFCAB14 (UniProt O75071)
inactive: [1] -0.008 | [2] -0.056 | [3] 0.084 | [4] 0.011 | [5] 0.075 | [6] 0.003 | [7] -0.123 | [8] -0.048 | [9] -0.062 | [10] 0.081 | [11] 0.024 | [12] 0.218 | [13] -0.123 | [14] -0.006 | [15] 0.007 | [16] -0.057 | [17] 0.181 | [18] 0.022 | [19] -0.031 | [20] -0.075

CTSA (UniProt P10619)
UniProt P10619, sequence (P10619 whole entry, looked up): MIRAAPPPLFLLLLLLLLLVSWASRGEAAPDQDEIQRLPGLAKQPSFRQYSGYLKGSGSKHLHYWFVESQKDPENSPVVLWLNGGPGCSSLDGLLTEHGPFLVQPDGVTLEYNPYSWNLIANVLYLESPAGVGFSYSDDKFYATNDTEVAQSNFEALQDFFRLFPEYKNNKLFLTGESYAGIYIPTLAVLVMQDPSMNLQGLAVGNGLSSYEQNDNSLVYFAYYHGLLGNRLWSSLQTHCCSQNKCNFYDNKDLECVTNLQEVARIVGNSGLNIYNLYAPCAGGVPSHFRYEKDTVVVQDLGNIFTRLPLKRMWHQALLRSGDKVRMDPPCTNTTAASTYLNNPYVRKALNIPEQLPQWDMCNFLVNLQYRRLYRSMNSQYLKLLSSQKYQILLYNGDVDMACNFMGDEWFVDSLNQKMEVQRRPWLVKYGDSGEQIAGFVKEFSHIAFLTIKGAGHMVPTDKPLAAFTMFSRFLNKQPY
active: [1] -0.595
inactive: [2] -0.04 | [3] 0.052 | [4] 0.015 | [5] 0.112 | [6] -0.001 | [7] 0.019 | [8] 0.005 | [9] 0.16 | [10] 0.007 | [11] 0.031 | [12] 0.092 | [13] -0.067 | [14] -0.013 | [15] 0.001 | [16] -0.03 | [17] -0.005 | [18] 0.044 | [19] -0.023 | [20] 0.134
